Screens: PubChem BioAssay, National Center for Advancing Translational Sciences (NCATS)
Compounds with a hit are over-represented: about 11% of the library has one in this group of screens.
PNC assembly inh = perinucleolar compartment assembly inhibition; 3.1% of 140,000 active; PC3M PTB-GFP, PNC prevalence imaging, 16 h; hits give low values; activity change (PNC), negative = inhibition, % at 10 µM; AID 2417;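 active means readout at or below -70, meaning at least 70% loss of cells showing the perinucleolar compartment, a nuclear body marking cancer cells; inconclusive means readout between -30 and a set limit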;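 further: plate controls were DMSO wells for no effect and camptothecin positive control wells for full effect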
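Compounds are pinned in duplicate onto adhered PC3M cells stably expressing GFP-tagged PTB and incubated 16 h at 37 C. Cells are then fixed, nuclei stained with Hoechst, and PNC-positive cells counted.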
HPGD block = inhibitors of human 15-hydroxyprostaglandin dehydrogenase (HPGD); P15428; purified HPGD, NADH fluorescence kinetic, PGE2 substrate; Potency, µM, for the others: top-dose activity change, negative = inhibition, usual class: inhibitors; 4.3% of 150,000 active; active means well fitted inhibition curve with a large enough effect, not every such curve was filed as active; inconclusive means small, poorly fitted or top-dose-only effect, or another doubt; inactive means no such curve, though single readings can be large or run the other way; further: potency means the concentration at half of the fitted maximal effect
Target sequence (P15428 whole entry, looked up): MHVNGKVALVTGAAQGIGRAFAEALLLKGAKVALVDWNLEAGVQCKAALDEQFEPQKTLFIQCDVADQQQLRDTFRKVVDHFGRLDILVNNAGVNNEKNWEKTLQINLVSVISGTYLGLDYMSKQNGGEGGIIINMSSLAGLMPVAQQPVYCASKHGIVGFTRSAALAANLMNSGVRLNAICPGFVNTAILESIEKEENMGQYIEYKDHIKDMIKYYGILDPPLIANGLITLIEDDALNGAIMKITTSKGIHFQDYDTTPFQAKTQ
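20 nM HPGD preincubated 15 min at room temperature with compound in 50 mM Tris-HCl pH 8, 0.01% Tween 20. Started with 1 mM NAD+ and 30 uM prostaglandin E2; NADH fluorescence (360/450 nm) read 5 times over 30-s intervals, last minus first.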
IMPase inh = cell-permeable inhibitors of inositol monophosphatase (IMPase). CHO-M1 cells, IP1 accumulation, HTRF TR-FRET ratio. AID 901. inhibition (IP1 accumulation), % at 46.1 µM. 120,000 tested, under 10 active; active means well fitted curve in the direction sought with a large enough effect in the signal ratio, not every such curve was filed as active; inconclusive means small, poorly fitted or top-dose-only effect, or a change in a side signal; inactive means no such curve, though single readings can be large or run the other way; the % refers to the signal ratio;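 further: cells stimulated with carbachol in lithium chloride buffer; plate controls were DMSO basal wells for no effect and reference inhibitor wells for full effect; higher means more IMPase inhibition seen as more IP1 and lower FRET ratio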
Target sequence (P97697 whole entry, looked up): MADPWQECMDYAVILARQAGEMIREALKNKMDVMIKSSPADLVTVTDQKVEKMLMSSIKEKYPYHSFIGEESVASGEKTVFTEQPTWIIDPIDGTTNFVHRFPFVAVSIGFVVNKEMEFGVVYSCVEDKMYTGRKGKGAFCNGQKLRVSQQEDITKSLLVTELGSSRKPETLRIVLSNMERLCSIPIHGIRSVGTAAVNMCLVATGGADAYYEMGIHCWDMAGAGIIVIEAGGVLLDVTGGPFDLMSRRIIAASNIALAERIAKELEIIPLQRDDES
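CHO-M1 cells (CHO stably expressing M1 receptor), compound up to 46 uM final, stimulated with carbachol (50 uM as added) in buffer with 50mM LiCl, pH 7.4, 30 min at 37C. Cytosolic IP1 read by TR-FRET; AC50 from Hill fits.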
IMPase Li cell = membrane-permeable IMPase blocker, potentiated with lithium; CHO-M1 cells, IP1 TR-FRET (IP-One), carbachol + lithium; Potency, µM (highest dose often 59.4 µM), for the others: top-dose activity, negative = IMPase inhibition, hits mostly inhibitors; 0.35% of 210,000 active; AID 1457;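 further: IP1 builds up when IMPase is blocked and the TR-FRET signal falls; potency means the concentration at half of the fitted maximal effect; plate controls were basal vehicle for no effect and high inhibitor control for full effect; nearly all actives have a fitted effect of over 50% in size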
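CHO cells stably expressing M1 receptor (2000/well) were cultured 16–30 h, then exposed to compounds with a small lithium addition for 30 min at 37C. IP1 was measured by TR-FRET competition; AC50 from Hill fits.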
ALDH1A1 inh = blocks purified human ALDH1A1 activity | P00352 | Purified ALDH1A1, NADH fluorescence, propionaldehyde substrate | Potency, µM (series often up to 75.3 µM), inactives show top-dose activity, negative = inhibition, most hits filed as inhibitors | 7.3% of 220,000 active; active means well fitted inhibition curve with a large enough effect, not every such curve was filed as active; inconclusive means small, poorly fitted or top-dose-only effect, or another doubt; inactive means no such curve, though single readings can be large or run the other way;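 further: potency means the concentration at half of the fitted maximal effect; plate controls were no enzyme wells and a reference inhibitor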
12-hLO inh = inhibitors of human 12-lipoxygenase (ALOX12). purified 12-hLO, xylenol orange hydroperoxide absorbance. Potency, µM (series often up to 57.1 µM), without a hit: at the highest dose activity change, negative = inhibition, actives largely listed as inhibitors. 0.12% of 150,000 active; further: potency means the concentration at half of the fitted maximal effect; nearly all actives have a fitted effect of over 55% in size
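Purified human 12hLO (150 nM final) was preincubated with compounds for 15 min at room temperature in 25 mM Hepes pH 7.0, 0.01% Triton X-100, then reacted with 40 uM arachidonic acid for 30 min. Hydroperoxide was detected with ferrous iron/xylenol orange.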
The depositor's hits bear a star; [ ] = dose if it differs, or a comment. Unless noted, the call rests on the fitted dose curve; in most records, active means well fitted curve in the direction sought with a large enough effect; inconclusive means small, poorly fitted or top-dose-only effect, or another doubt; inactive means no such curve, though single readings can be large; an effect the other way counts as inactive or inconclusive. Unless noted, on the % scale 0 is the no-effect control and ±100 the full control effect.

What do the screens show for `Cc1ccccc1NS(=O)(=O)c1ccc(F)cc1`?
PNC assembly inh: -97.4*; HPGD block: 1.9%; IMPase inh: -2.2; IMPase Li cell: 9.0%[38.3 µM]; ALDH1A1 inh: 3.4%; 12-hLO inh: -0.6%

Results for CCC(CC)C(=O)Nc1c(C)n(C)n(-c2ccccc2)c1=O ?
PNC assembly inh: 25.3; HPGD block: -9.4%; IMPase inh: -2.9; IMPase Li cell: 25.0%[38.3 µM]; ALDH1A1 inh: -0.8%; 12-hLO inh: 1.4%

How did COc1ccc(OC)c(NC(=O)C2COc3ccccc3O2)c1 (stereo not drawn) do in these assays?
PNC assembly inh: 40.1; HPGD block: -14.2%; IMPase inh: -2.4; IMPase Li cell: 10.3%[38.3 µM]; ALDH1A1 inh: inconclusive; 12-hLO inh: 1.6%

What do the screens show for `O=C(NNC(=S)Nc1ccc(Cl)cc1Cl)c1ccc(N2CCOCC2)c([N+](=O)[O-])c1`?
PNC assembly inh: 29.0; HPGD block: inconclusive; IMPase inh: 7.1; IMPase Li cell: 20.7%; ALDH1A1 inh: 0.447µM*; 12-hLO inh: -14.0%

What do the screens show for `CCOc1ccc(NC(=O)C2CC=CCC2C(=O)O)cc1` (stereo not drawn)?
PNC assembly inh: -15.3; HPGD block: -13.5%; IMPase inh: 9.0; IMPase Li cell: 10.5%[38.3 µM]; ALDH1A1 inh: -1.3%; 12-hLO inh: -0.2%

Results for O=C(c1ccccc1)c1nnc(-c2ccncc2)o1 ?
PNC assembly inh: 3.5; HPGD block: -17.3%; IMPase inh: 8.7; IMPase Li cell: 21.4%[38.3 µM]; ALDH1A1 inh: 5.1%; 12-hLO inh: 3.0%

What do the screens show for `C=CC(C1=CC(=O)C(OC)=C(OC)C1=O)c1ccccc1` (stereo not drawn)?
HPGD block: 20µM*; IMPase Li cell: 29.1%; ALDH1A1 inh: 0.3%; 12-hLO inh: inconclusive

How did COc1ccc(CS(=O)(=O)/C(Cl)=C(/Cl)C(=O)Nc2ccc(OC)nc2)cc1 do in these assays?
PNC assembly inh: -5.8; HPGD block: -8.7%; IMPase inh: 14.4; IMPase Li cell: 11.2%[38.3 µM]; ALDH1A1 inh: 1.58µM*; 12-hLO inh: -11.0%

What do the screens show for `Cc1ccc(S(=O)(=O)N2CCN(CC(=O)N/N=C\c3ccc(Cl)c([N+](=O)[O-])c3)CC2)cc1`?
PNC assembly inh: -6.3; HPGD block: -2.3%; IMPase inh: inconclusive; IMPase Li cell: -5.8%; ALDH1A1 inh: 8.91µM*; 12-hLO inh: -11.6%

Results for OCC1OC(n2cnc3c(=S)nc[nH]c32)C(O)C1O (stereo not drawn) ?
HPGD block: -10.8%; IMPase Li cell: -7.6%; ALDH1A1 inh: inconclusive; 12-hLO inh: 0.6%

What do the screens show for `COC(=O)c1ccc(C(NC(=O)OCc2ccccc2)/C(I)=C/[C@@H](C)C(=O)NCc2ccc(OC)c(O)c2)cc1` (stereo partly drawn)?
HPGD block: -6.3%; IMPase Li cell: 4.1%; ALDH1A1 inh: -6.6%; 12-hLO inh: -0.8%

How did O=C(CCl)N(Cc1ccccc1)c1ccccc1 do in these assays?
IMPase Li cell: 6.8%; ALDH1A1 inh: 0.0794µM*

Results for CCC1CCC(C(=O)NNC(=O)c2cc(-c3ccco3)[nH]n2)CC1 (stereo not drawn) ?
IMPase Li cell: -13.0%; ALDH1A1 inh: -9.3%

How did COc1ccc(CNC(=O)C/C(C)=N/NC(=O)Cc2ccc(OC)cc2)cc1 do in these assays?
PNC assembly inh: 7.1; HPGD block: 2.5%; IMPase Li cell: 1.4%; ALDH1A1 inh: 0.2%; 12-hLO inh: -3.9%

How did Cc1ccc(NC(=O)CSc2ccc(-c3ccco3)nn2)cc1 do in these assays?
IMPase Li cell: 1.2%; ALDH1A1 inh: 3.16µM*

How did COCCn1c(-c2ccc(-c3ccc([N+](=O)[O-])cc3Br)o2)nc2c1c(=O)[nH]c(=O)n2CC(C)C do in these assays?
IMPase Li cell: 6.2%; ALDH1A1 inh: 15.8µM*

How did CCC(C)NC(=O)CNC(=S)N(Cc1ccccc1F)C1CCCCC1 (stereo not drawn) do in these assays?
IMPase Li cell: 3.8%; ALDH1A1 inh: 10µM*

What do the screens show for `Cc1cc(NC(=O)CCOc2ccc(F)cc2)no1`?
ALDH1A1 inh: 0.708µM*
